Only some compounds are listed: those with a hit (about 13% of all), similar ones and a draw of the others.
A350 fluor = compound fluoresces in the Alexa 350 spectral region; Compound autofluorescence, 340/450 nm, Alexa 350 dye-equivalents; active compounds read high; max dye-equivalent concentration, M; hit rate 11% among 59,000; AID 590; in the data active means max dye-equivalent concentration above about 10 nM; inconclusive means mostly about 1.1 nM to 9.6 nM
HSD17B inh = inhibitors of human HSD17B10 dehydrogenase; hit rate 7.6% among 75,000; recombinant HSD17B10, NADH fluorescence kinetic; Q99714; AID 893; Potency, µM (top dose mostly 57.1 µM), without a hit: at the top dose activity change, negative = inhibition, hits mostly inhibitors;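 further: the protocol describes HADH2 (HSD17B10) and not the HSD17B4 of the title; potency means the concentration at half of the fitted maximal effect; on the % scale 0 is the no-effect control and ±100 the full control effect; nearly all actives have a fitted effect of over 70% in size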
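Activity followed as NADH fluorescence increase (ex 360, em 450 nm) every 30 seconds for 4 min, using final 90 uM beta-hydroxybutyryl CoA and 1 mM NAD+. Recombinant His-tagged enzyme, 20 nM, pH 9.0 Tris buffer, 15 min compound preincubation.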
USP2a inh = USP2a (human) protease inhibition; USP2a enzymatic assay, qHTS inhibition; Potency, µM (top dose mostly 38.3 µM), inactives show top-dose activity change, negative = inhibition, actives largely listed as inhibitors; hit rate 0.1% among 60,000; AID 927; further: potency means the concentration at half of the fitted maximal effect; nearly all actives have a fitted effect of over 60% in size
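USP2 core (20 nM final) was preincubated with compound for 30 min at RT in 20 mM Tris-HCl pH 8.0, 2 mM CaCl2, 2 mM beta-mercaptoethanol; Ub-PLA2 (20 nM) plus NBD C6-HPC (20 uM) then added, fluorescence read after 2.5 h.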
HADH2 inh = blocks human hydroxyacyl-CoA dehydrogenase type II. Q99714. recombinant HADH2, NADH fluorescence, beta-hydroxybutyryl-CoA. Potency, µM (highest dose often 57.1 µM), inactives show top-dose activity change, negative = inhibition, most hits filed as inhibitors. hit rate 3.4% among 73,000; further: potency means the concentration at half of the fitted maximal effect; on the % scale 0 is the no-effect control and ±100 the full control effect; nearly all actives have a fitted effect of over 60% in size
Target sequence (Q99714 whole entry, looked up, one chain of several): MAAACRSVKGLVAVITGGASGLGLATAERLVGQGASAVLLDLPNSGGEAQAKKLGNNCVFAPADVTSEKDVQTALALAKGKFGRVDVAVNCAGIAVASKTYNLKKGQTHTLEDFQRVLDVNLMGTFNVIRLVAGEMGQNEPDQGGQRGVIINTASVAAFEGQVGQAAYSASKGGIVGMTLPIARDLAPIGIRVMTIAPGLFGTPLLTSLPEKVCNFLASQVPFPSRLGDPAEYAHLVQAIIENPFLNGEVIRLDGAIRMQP
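His-tagged recombinant enzyme from E. coli, 20 nM, preincubated 15 min RT with compound; reaction started with 1 mM NAD+ and 90 uM beta-hydroxybutyryl-CoA in 100 mM Tris-HCl pH 9.0. NADH fluorescence (ex 360/em 450) read over 4 min; last-minus-first difference.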
4MU fluor = 4-MU region autofluorescence | hit rate 11% among 59,000 | max dye-equivalent concentration, M | compound autofluorescence, 340/450 nm, 4-MU equivalents; active compounds read high | AID 589; in the data active means max dye-equivalent concentration above about 10 nM; inconclusive means mostly about 1.1 nM to 9.6 nM
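Compounds in 100 mM Tris, pH 8.0, incubated 15 min at room temperature, then fluorescence read at 340 nm excitation/450 nm emission. Signal converted to 4-MU dye-equivalent concentration using an on-plate six-point 4-MU standard curve.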
AID923 = qHTS Assay for Allosteric/Competitive Inhibitors of Caspase-1: Spectroscopic Profiling in AFC Spectral Region. compound fluorescence, AFC spectral region (405/520 nm). Potency, µM (titrated, usually from 57.5 µM), without a hit: at the highest dose fluorescence increase, most hits filed as activators. hit rate 1.1% among 75,000. AID 923, 2007; further: potency means the concentration at half of the fitted maximal effect; 0% is about no effect
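Compound autofluorescence profiled at 405 nm ex/520 nm em during kinetic caspase 1 run (50 nM enzyme, 5 uM Ac-WEHD-AFC, HEPES pH 7.5, 10 mM DTT). Titration up to 57 uM; baseline from regression intercept, normalized to AFC standard curve.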
The depositor's hits bear a star; [ ] = remark or other dose. Unless noted, the call rests on the fitted dose curve; in most records, active means well fitted curve in the direction sought with a large enough effect; inconclusive means small, poorly fitted or top-dose-only effect, or another doubt; inactive means no such curve, though single readings can be large; an effect the other way counts as inactive or inconclusive.

For O=C(NCc1ccc2c(c1)OCO2)c1ccc(-c2ccc(Cl)cc2)o1 the results were A350 fluor inactive, HSD17B inh 25.1µM*, USP2a inh -12.4%, HADH2 inh inconclusive, 4MU fluor inactive and AID923 -1.2%.
`COC(=O)c1c(NC(=O)C2CC2)sc2c1CCCC2` gave HSD17B inh inconclusive, HADH2 inh 2.2% and AID923 -3.6%.
For CCCCCn1c2nc3ccccc3nc2c2c(=O)n(CC3CCCO3)c(C)nc21 (configuration not stated) the results were A350 fluor 2.14e-07M*, HSD17B inh inconclusive, USP2a inh 6.1%, HADH2 inh 24.4%, 4MU fluor 1.89e-07M* and AID923 3.7%.
Screening O=S(=O)(c1ccc(Br)s1)N1CCN(c2ccccn2)CC1 returned A350 fluor inactive, HSD17B inh -7.9%, USP2a inh -0.9%, HADH2 inh -4.2%, 4MU fluor inactive and AID923 -1.6%.
Screening O=C(O)CCCSc1ccccc1 returned A350 fluor 1.24e-08M*, HSD17B inh 16.9%[11.4 µM], HADH2 inh 2.5%[11.4 µM], 4MU fluor 1.11e-08M* and AID923 0.8%[11.5 µM].
For O=C(NCC1CCCO1)c1cc(-c2ccco2)nc2ccccc12 (configuration not stated) the results were A350 fluor 2.35e-06M*, HSD17B inh 25.1µM*, USP2a inh 5.9%, HADH2 inh 12.6µM*, 4MU fluor 2.49e-06M* and AID923 8.6%.
`COc1ccc(OC[C@@H](CO)OC)cc1` gave HSD17B inh 7.2%[11.4 µM], HADH2 inh 2.1%[11.4 µM] and AID923 -4.7%[11.5 µM].
`COC(=O)c1ccccc1` gave HSD17B inh 6.2%, HADH2 inh -4.9% and AID923 -1.6%.
`O=C(NCc1ccc2c(c1)OCO2)c1ccncc1` gave A350 fluor 1.43e-08M*, HSD17B inh 2.1%, USP2a inh 4.8%, HADH2 inh inconclusive, 4MU fluor 1.1e-08M* and AID923 1.3%.
CC(=O)c1ccsc1B(O)O was read as HSD17B inh 7.6%, HADH2 inh -1.7% and AID923 0.0%.
Screening CCc1c2c(nc3cccc(SC)c13)COC2 returned HSD17B inh 25.1µM*, HADH2 inh inconclusive and AID923 17.5%.
For Cc1cc(C)c2nc(SCC#N)cc(C)c2c1 the results were A350 fluor inactive, HSD17B inh -3.6%, USP2a inh 0.9%, HADH2 inh -6.0%, 4MU fluor inactive and AID923 1.1%.
COc1cc(SC)ccc1C(=O)Nc1ccc2c(c1)OCCO2 was read as HSD17B inh -7.6%, USP2a inh -6.5%, HADH2 inh -5.2% and AID923 3.8%.
CC1CCN(S(=O)(=O)c2ccc(S(=O)(=O)N3CCN4CCCC4C3)cc2)CC1 (configuration not stated) was read as A350 fluor inactive, HSD17B inh -5.6%, USP2a inh -0.7%, HADH2 inh 10.9%, 4MU fluor inactive and AID923 -0.5%.
`CC1Cc2ccccc2N1C(=O)C1CCCN(S(=O)(=O)c2cccc3nsnc23)C1` (configuration not stated) gave A350 fluor 7.12e-08M*, HSD17B inh -19.5%, USP2a inh 42.4%, HADH2 inh inconclusive, 4MU fluor 2.4e-07M* and AID923 1.2%.
Screening CCCn1nc(CC(=O)O)c2ccccc2c1=O returned A350 fluor 1.23e-08M*, HSD17B inh 4.5%, USP2a inh -0.7%, HADH2 inh 26.9%, 4MU fluor inconclusive and AID923 1.7%.
For CCOC(=O)c1ccccc1NC(=O)CSc1nnc(COc2ccccc2)n1CC the results were A350 fluor inactive, HSD17B inh -3.5%, HADH2 inh -0.2%, 4MU fluor inactive and AID923 0.4%.
CC1CCc2c(sc(N)c2C(N)=O)C1 (configuration not stated) was read as HSD17B inh -7.6%, USP2a inh 11.9%, HADH2 inh 15.8µM* and AID923 1.0%.
Cn1c(=O)cc(SCC(=O)NCC2CCCO2)c2ccccc21 (configuration not stated) was read as A350 fluor inconclusive, HSD17B inh 20µM*, USP2a inh -8.8%, HADH2 inh -22.7%, 4MU fluor inactive and AID923 1.9%.
`O=C(NCc1cccnc1)c1ccc(CS(=O)(=O)c2ccc(Cl)cc2)o1` gave A350 fluor inconclusive, HSD17B inh -2.5%, USP2a inh 0.5%, HADH2 inh -1.2%, 4MU fluor inconclusive and AID923 -0.3%.
`O=C(Oc1cccc2c(O)cccc12)c1ccccc1` gave A350 fluor inactive, HSD17B inh 0.9%, USP2a inh 12.6µM*, HADH2 inh inconclusive, 4MU fluor inactive and AID923 -2.2%.
For CCOc1ccc(NS(=O)(=O)c2ccc(C)c(C(=O)O)c2)cc1 the results were HSD17B inh 4.7%, HADH2 inh 4.8% and AID923 -0.3%.
For O=C(O)CCC/C=C\C[C@H]1[C@@H](/C=C\[C@@H](O)C2Cc3ccccc3C2)[C@H](F)C[C@H]1O the results were A350 fluor inconclusive, HADH2 inh -10.4% and 4MU fluor inconclusive.
Cc1ccc2cc(C#N)c(SCC(=O)NCC3CCCO3)nc2c1 (configuration not stated) was read as A350 fluor 2.92e-08M*, HSD17B inh -9.3%, USP2a inh 4.6%, HADH2 inh 12.3%, 4MU fluor 1.99e-08M* and AID923 -0.6%.
For c1cc(CNc2ccc3c(c2)OCO3)ccn1 the results were A350 fluor 2.5e-08M*, HSD17B inh inconclusive, USP2a inh 13.7%, HADH2 inh inconclusive, 4MU fluor 2.02e-08M* and AID923 4.9%.
Screening CC1Cc2cc(/C(O)=C3\C(=O)C(=O)N(CCN(C)C)C3c3ccccc3F)ccc2O1 (configuration not stated) returned A350 fluor 2.52e-08M*, HSD17B inh 1.0%, USP2a inh 6.8%, HADH2 inh -6.4%, 4MU fluor 1.94e-08M* and AID923 -0.9%.
Cc1c(C(=O)COC(C)(C)C)[nH]c2ccccc12 was read as A350 fluor inactive, HSD17B inh inconclusive, USP2a inh 36.1%, HADH2 inh -10.8%, 4MU fluor inactive and AID923 -1.0%.
`Cc1cc(NC(=O)C23CCC(C)(c4nc5cc(Cl)c(Cl)cc5nc42)C3(C)C)no1` (configuration not stated) gave A350 fluor inconclusive, HSD17B inh 0.8%, USP2a inh -2.2%, HADH2 inh -2.8%, 4MU fluor inactive and AID923 -1.7%.
O=C(Nc1ccc2c(c1)OCO2)c1nn(-c2ccccc2)c(=O)c2ccccc12 was read as A350 fluor inactive, HSD17B inh 5.6%, USP2a inh 36.9%, HADH2 inh 3.6%, 4MU fluor inactive and AID923 0.9%.

High-throughput results: PubChem BioAssay, National Center for Advancing Translational Sciences (NCATS)
